Results filed as inconclusive are left out. A call without a number means that no potency is given here. Unmarked numbers belong to inactive results. Active and inactive are the calls of the source. Calls follow the shape of the dose curve; as a rule, active = well fitted activation curve with a large enough effect; inconclusive = small, poorly fitted or top-dose-only effect, or another doubt; inactive = no such curve, though single readings can be large or run the other way.
Potency is read from the fitted curve at half-maximal effect.

The target of this test is Rap guanine nucleotide exchange factor 3 (Homo sapiens) (UniProt O95398). Put plainly: Counterscreen qHTS for agonist of cAMP-regulated guanine nucleotide exchange factor 3 (EPAC1) (AID 1645889). Also: nearly all actives have a fitted effect of over 40% in size. Conditions: EPAC1 Rap1B-BODIPY-GDP exchange, fluorescence; series mostly up to 154 µM. An outline of the steps:
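Measured: fluorescence of BODIPY-GDP bound to Rap1B, which falls as exchange proceeds. Conditions include 50 uM competing GDP, 5 and 30 min reads, and a later cAMP challenge for antagonist detection.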
As for `CNc1ccc(/C=C(\CCC(=O)O)c2nc3ccccc3s2)cc1[N+](=O)[O-]`, the activation was 19.8% [at 30.8 µM].

Consider `O=C(O)CC/C(=C\c1cccc(NC(=O)c2ccccc2Cl)c1)c1nc2ccccc2s1`, for which the Potency entry was “inactive”.

On to `CCOc1cc(/C=C2\SC(=Nc3ccc(CC)cc3)NC2=O)ccc1OCC(=O)O`, for which the Potency result was “inactive”.

On to `COc1ccc(C(=O)NCCn2cc(SCC(=O)NCCc3ccc(OC)c(OC)c3)c3ccccc32)cc1`, for which the Potency entry is “inactive”.

For `O=[N+]([O-])c1ccc(NS(=O)(=O)c2ccccc2)c(Cl)c1`, the Potency entry was “inactive”.

As for `Cc1ccc(NS(=O)(=O)c2cccc3cccnc23)c(Cl)c1`, the Potency result was “inactive”.

With `S=c1[nH]nc(-c2cc(-c3ccccc3)n[nH]2)n1/N=C/c1ccc(Cl)c(Cl)c1`, the activation was 18.4% [at 30.8 µM].

Turning to `CCOc1ccc(/C=C2\SC(=S)N(NS(=O)(=O)c3ccccc3)C2=O)cc1OC`, the Potency result is “inactive”.

Take `Cc1cccn2c(=O)c(/C=C(\C#N)c3nc4ccccc4n3C)c(Oc3ccc(Br)cc3)nc12`: the Potency is 39.8 µM (active).

For the compound `CCc1ccc(N=C2NC(=O)/C(=C/c3ccc(OCC(=O)O)cc3)S2)cc1`, the activation was 14.2% [at 30.8 µM].

In the case of `O=C(O)CC/C(=C\c1ccc(N2CCCC2)c([N+](=O)[O-])c1)c1nc2ccccc2s1`, the Potency result was “inactive”.

For the compound `COc1ccc(C(=O)c2ccc(Br)cc2)c(OC)c1OC`, the Potency result is “inactive”.

For the compound `CC1(C)CC2CC(C)(CN2C(=O)c2cc(-c3ccccc3O)on2)C1` (stereo not drawn), the activation was 17.1% [at 30.8 µM].

Regarding `CC(/C=C1\SC(=S)N(c2ccc(C(=O)O)cc2)C1=O)=C\c1ccccc1`, the activation was 18.6% [at 30.8 µM].

As to `COc1ccc(CCn2c(O)cc3nn(-c4nc5ccccc5s4)c(=O)c-3c2C)cc1`, the Potency result is “inactive”.

As to `CCOC(=O)c1cc(-c2ccc(/C=C3/C(=O)N(c4ccc(C(=O)O)cc4)N=C3C)o2)ccc1Cl`, the Potency entry is “inactive”.

With `COc1cc(/C=C2\CCn3c2nc2cc(C(=O)O)ccc2c3=O)ccc1OC(F)F`, the Potency result is “inactive”.

`Cc1c(CCC(=O)O)c(=O)oc2cc(OCc3ccccc3Br)ccc12`: the Potency result is “inactive”.

Regarding `Cn1c(SCC(=O)Nc2cccc(C(=O)O)c2)nnc1-c1cc2cc(Br)ccc2o1`, the Potency entry was “inactive”.

`O=c1oc2c3c(ccc2c2ccccc12)OCN(Cc1cccc(Cl)c1)C3`: the Potency result was “inactive”.

`NC(N)=N/N=C/c1ccc(OCc2ccc(Cl)cc2Cl)cc1`: the activation is 27.4% [at 30.8 µM].

With `COc1cc2ccccc2cc1C(=O)NC(=S)Nc1cccc(C(=O)O)c1`, the activation was 7.44% [at 30.8 µM].

As to `O=C(O)COc1ccccc1/C=N/Nc1ccc(S(=O)(=O)Nc2ccc(Cl)cc2)cc1[N+](=O)[O-]`, the activation is 17.2% [at 30.8 µM].

These data come from PubChem BioAssay (NCATS).
